# From PubChem BioAssay AID1159580 (chemical genetic matrix, 2015)
# The whole screen tested about 5,500 compounds, of which about 2,000 (36%) were called active. Roughly 18% stayed inconclusive and do not appear here. The list shows a part of the results. A number with no mark means an inactive call. Cut-off read from the data, not from the text of the source: active = normalized growth mostly below about 0.91 (no sharp cut-off); inconclusive = no clear call, values can overlap the other calls; inactive = mostly above about 0.92.
# Experiment: chemical genetic growth profiling, strain panel (AID 1159580);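 note: tested at 20 µM; growth read once vehicle control cultures reached saturation at 30 °C; 1 = growth at the plate median or of vehicle wells; lower values mean less growth of the strain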
# Settings: growth OD
# [1] = S. cerevisiae deletion strains, locus YDL101C, strain DUN1, hits give low values
# [2] = S. cerevisiae deletion strains, locus YHR030C, strain SLT2, hits give low values
# [3] = S. cerevisiae deletion strains, locus YAL013W, strain DEP1, hits give low values
# [4] = S. cerevisiae deletion strains, locus YBR229C, strain ROT2, hits give low values
# [5] = S. cerevisiae deletion strains, locus YDR150W, strain NUM1, hits give low values
# [6] = S. cerevisiae deletion strains, locus YEL061C, strain CIN8, hits give low values
# [7] = S. cerevisiae deletion strains, locus YGR078C, strain PAC10, hits give low values
# [8] = S. cerevisiae deletion strains, locus YGR229C, strain SMI1, hits give low values
# [9] = S. cerevisiae deletion strains, locus YHR087W, strain rtc3, hits give low values
# [10] = S. cerevisiae deletion strains, locus YJL187C, strain SWE1, hits give low values
# [11] = S. cerevisiae deletion strains, locus YJR043C, strain POL32, hits give low values
# [12] = S. cerevisiae deletion strains, locus YJR075W, strain HOC1, hits give low values
# [13] = S. cerevisiae deletion strains, locus YLR039C, strain RIC1, hits give low values
# [14] = S. cerevisiae deletion strains, locus YLR058C, strain SHM2 (second series), hits give low values
# [15] = S. cerevisiae deletion strains, locus YLR085C, strain ARP6, hits give low values
# [16] = S. cerevisiae deletion strains, locus YLR262C, strain YPT6, hits give low values
# [17] = S. cerevisiae deletion strains, locus YML094W, strain GIM5, hits give low values
# [18] = S. cerevisiae deletion strains, locus YMR219W, strain ESC1, hits give low values
# [19] = S. cerevisiae deletion strains, locus YMR263W, strain SAP30, hits give low values
# [20] = S. cerevisiae deletion strains, locus YMR307W, strain GAS1, hits give low values
# [21] = S. cerevisiae deletion strains, locus YNL153C, strain GIM3, hits give low values
# [22] = S. cerevisiae deletion strains, locus YNL298W, strain CLA4 (second series), hits give low values
# [23] = S. cerevisiae deletion strains, locus YNL322C, strain KRE1, hits give low values
# [24] = S. cerevisiae deletion strains, locus YNR030W, strain Alg12, hits give low values
# [25] = S. cerevisiae deletion strains, locus YPL055C, strain LGE1, hits give low values
# [26] = S. cerevisiae deletion strains, locus YPL241C, strain CIN2, hits give low values
# [27] = S. cerevisiae deletion strains, locus YPR135W, strain CTF4, hits give low values
# [28] = S. cerevisiae strains, strain wild type, hits give low values
# [29] = S. cerevisiae deletion strains, locus YCL061C, strain MRC1, hits give low values
smiles,measurement,setting,value
Cn1nccc1-c1cc(Cl)cc(Cl)c1O,normalized growth,"S. cerevisiae deletion strains, locus YAR019C, strain CDC15, hits give low values",0.955
same,normalized growth,"S. cerevisiae deletion strains, locus YBL105C, strain PKC1, hits give low values",0.959
same,normalized growth,"S. cerevisiae deletion strains, locus YBR135W, strain CKS1, hits give low values",0.963
same,normalized growth,"S. cerevisiae deletion strains, locus YBR136W, strain MEC1, hits give low values",0.959
same,normalized growth,"S. cerevisiae deletion strains, locus YBR160W, strain CDC28, hits give low values",0.969
same,normalized growth,"S. cerevisiae deletion strains, locus YDL017W, strain CDC7, hits give low values",0.962
same,normalized growth,"S. cerevisiae deletion strains, locus YDL028C, strain MPS1, hits give low values",0.964
same,normalized growth,[1],0.964
same,normalized growth,"S. cerevisiae deletion strains, locus YDL108W, strain KIN28, hits give low values",0.967
same,normalized growth,"S. cerevisiae deletion strains, locus YDL132W, strain cdc53, hits give low values",0.966
same,normalized growth,"S. cerevisiae deletion strains, locus YDL214C, strain PRR2, hits give low values",0.799
same,normalized growth,"S. cerevisiae deletion strains, locus YDR052C, strain DBF4, hits give low values",0.971
same,normalized growth,"S. cerevisiae deletion strains, locus YDR054C, strain cdc34, hits give low values",0.969
same,normalized growth,"S. cerevisiae deletion strains, locus YDR226W, strain ADK1, hits give low values",0.981
same,normalized growth,"S. cerevisiae deletion strains, locus YDR477W, strain SNF1, hits give low values",0.731
same,normalized growth,"S. cerevisiae deletion strains, locus YER123W, strain YCK3, hits give low values",0.739
same,normalized growth,"S. cerevisiae deletion strains, locus YER133W, strain GLC7, hits give low values",0.687 (active)
same,normalized growth,"S. cerevisiae deletion strains, locus YFL009W, strain cdc4, hits give low values",0.982
same,normalized growth,"S. cerevisiae deletion strains, locus YFL029C, strain CAK1, hits give low values",0.952
same,normalized growth,"S. cerevisiae deletion strains, locus YFR003C, strain YPI1, hits give low values",0.961
same,normalized growth,"S. cerevisiae deletion strains, locus YFR019W, strain FAB1, hits give low values",0.869
same,normalized growth,"S. cerevisiae deletion strains, locus YFR028C, strain CDC14, hits give low values",0.975
same,normalized growth,"S. cerevisiae deletion strains, locus YGR040W, strain KSS1, hits give low values",0.745
same,normalized growth,"S. cerevisiae deletion strains, locus YGR052W, strain FMP48, hits give low values",0.742
same,normalized growth,"S. cerevisiae deletion strains, locus YGR092W, strain DBF2, hits give low values",0.722
same,normalized growth,[2],0.617 (active)
same,normalized growth,"S. cerevisiae deletion strains, locus YHR079C, strain IRE1, hits give low values",0.698
same,normalized growth,"S. cerevisiae deletion strains, locus YHR082C, strain KSP1, hits give low values",0.748
same,normalized growth,"S. cerevisiae deletion strains, locus YHR205W, strain SCH9, hits give low values",0.787
same,normalized growth,"S. cerevisiae deletion strains, locus YIL147C, strain SLN1, hits give low values",0.96
same,normalized growth,"S. cerevisiae deletion strains, locus YJL095W, strain BCK1, hits give low values",0.676
same,normalized growth,"S. cerevisiae deletion strains, locus YJL128C, strain PBS2, hits give low values",0.917
same,normalized growth,"S. cerevisiae deletion strains, locus YJL157C, strain FAR1, hits give low values",0.749
same,normalized growth,"S. cerevisiae deletion strains, locus YJR016C, strain ILV3, hits give low values",0.962
same,normalized growth,"S. cerevisiae deletion strains, locus YJR066W, strain TOR1 (second series), hits give low values",0.673
same,normalized growth,"S. cerevisiae deletion strains, locus YJR066W, strain TOR1, hits give low values",0.686
same,normalized growth,"S. cerevisiae deletion strains, locus YKL048C, strain ELM1, hits give low values",0.908
same,normalized growth,"S. cerevisiae deletion strains, locus YKL067W, strain YNK1, hits give low values",0.817
same,normalized growth,"S. cerevisiae deletion strains, locus YKL101W, strain HSL1, hits give low values",0.835
same,normalized growth,"S. cerevisiae deletion strains, locus YKL193C, strain SDS22, hits give low values",0.934
same,normalized growth,"S. cerevisiae deletion strains, locus YKL203C, strain TOR2, hits give low values",0.798
same,normalized growth,"S. cerevisiae deletion strains, locus YLR113W, strain HOG1, hits give low values",0.571 (active)
same,normalized growth,"S. cerevisiae deletion strains, locus YLR133W, strain CKI1, hits give low values",0.825
same,normalized growth,"S. cerevisiae deletion strains, locus YLR403W, strain SFP1, hits give low values",0.678
same,normalized growth,"S. cerevisiae deletion strains, locus YML070W, strain DAK1, hits give low values",0.719
same,normalized growth,"S. cerevisiae deletion strains, locus YMR001C, strain CDC5, hits give low values",0.947
same,normalized growth,"S. cerevisiae deletion strains, locus YMR205C, strain PFK2 (second series), hits give low values",0.795
same,normalized growth,"S. cerevisiae deletion strains, locus YMR277W, strain FCP1, hits give low values",0.934
same,normalized growth,"S. cerevisiae deletion strains, locus YNL006W, strain LST8, hits give low values",0.968
same,normalized growth,"S. cerevisiae deletion strains, locus YNL020C, strain ARK1, hits give low values",0.819
same,normalized growth,"S. cerevisiae deletion strains, locus YNL161W, strain CBK1, hits give low values",0.956
same,normalized growth,"S. cerevisiae deletion strains, locus YNL183C, strain NPR1, hits give low values",0.757
same,normalized growth,"S. cerevisiae deletion strains, locus YNL207W, strain RIO2, hits give low values",0.948
same,normalized growth,"S. cerevisiae deletion strains, locus YNL222W, strain SSU72, hits give low values",0.964
same,normalized growth,"S. cerevisiae deletion strains, locus YNL307C, strain MCK1 (second series), hits give low values",0.798
same,normalized growth,"S. cerevisiae deletion strains, locus YOL078W, strain AVO1, hits give low values",0.95
same,normalized growth,"S. cerevisiae deletion strains, locus YOL136C, strain PFK27, hits give low values",0.773
same,normalized growth,"S. cerevisiae deletion strains, locus YOR061W, strain CKA2, hits give low values",0.744
same,normalized growth,"S. cerevisiae deletion strains, locus YOR119C, strain RIO1, hits give low values",0.798
same,normalized growth,"S. cerevisiae deletion strains, locus YOR231W, strain MKK1, hits give low values",0.795
same,normalized growth,"S. cerevisiae deletion strains, locus YOR329C, strain SCD5, hits give low values",0.963
same,normalized growth,"S. cerevisiae deletion strains, locus YPL031C, strain PHO85, hits give low values",0.704
same,normalized growth,"S. cerevisiae deletion strains, locus YPL153C, strain RAD53, hits give low values",0.718
same,normalized growth,"S. cerevisiae deletion strains, locus YPL204W, strain HRR25, hits give low values",0.685
same,normalized growth,"S. cerevisiae deletion strains, locus YPL209C, strain IPL1, hits give low values",0.965
same,normalized growth,"S. cerevisiae deletion strains, locus YPL256C, strain CLN2, hits give low values",0.718 (active)
same,normalized growth,"S. cerevisiae deletion strains, locus YPR025C, strain CCL1, hits give low values",0.961
same,normalized growth,"S. cerevisiae deletion strains, locus YPR106W, strain ISR1, hits give low values",0.948
same,normalized growth,"S. cerevisiae deletion strains, locus YPR111W, strain DBF20, hits give low values",0.952
same,normalized growth,"S. cerevisiae deletion strains, strain NNK1, hits give low values",0.96
same,normalized growth,"S. cerevisiae deletion strains, strain TSCII, hits give low values",0.947
FC(F)(F)c1cc(Cl)c2nsnc2c1,normalized growth,[3],1
same,normalized growth,[4],0.993
same,normalized growth,[1],1.01
same,normalized growth,[5],1
same,normalized growth,[6],0.99
same,normalized growth,[7],0.997
same,normalized growth,[8],1
same,normalized growth,[2],1.02
same,normalized growth,[9],1.01
same,normalized growth,[10],0.99
same,normalized growth,[11],0.998
same,normalized growth,[12],0.985
same,normalized growth,[13],0.991
same,normalized growth,[14],0.993
same,normalized growth,[15],1.01
same,normalized growth,[16],0.974
same,normalized growth,[17],1.06
same,normalized growth,[18],1
same,normalized growth,[19],1
same,normalized growth,[20],1.01
same,normalized growth,[21],0.996
same,normalized growth,[22],0.993
same,normalized growth,[23],0.995
same,normalized growth,[24],1.01
same,normalized growth,[25],1.03
same,normalized growth,[26],1.08
same,normalized growth,[27],1.03
same,normalized growth,[28],0.987
O=S(=O)(c1ccc(Cl)cc1)c1cc(C(F)(F)F)cc(C(F)(F)F)c1,normalized growth,[3],0.978
same,normalized growth,[4],0.983
same,normalized growth,[29],1
same,normalized growth,[1],1.01
same,normalized growth,[5],1.01
same,normalized growth,[6],0.963
same,normalized growth,[7],0.988
same,normalized growth,[8],0.98
same,normalized growth,[2],0.988
same,normalized growth,[9],0.986
same,normalized growth,[10],0.984
same,normalized growth,[11],0.989
same,normalized growth,[12],0.957
same,normalized growth,[13],0.954
same,normalized growth,[14],0.987
same,normalized growth,[15],0.935
same,normalized growth,[16],0.964
same,normalized growth,[17],0.978
same,normalized growth,[18],0.974
same,normalized growth,[19],1
same,normalized growth,"S. cerevisiae deletion strains, locus YNL128W, strain TEP1, hits give low values",0.972
same,normalized growth,[21],1.01
same,normalized growth,[22],1.03
same,normalized growth,[23],0.952
same,normalized growth,[24],0.955
same,normalized growth,"S. cerevisiae deletion strains, locus YOL006C, strain TOP1, hits give low values",0.97
same,normalized growth,[25],1.03
same,normalized growth,[26],0.992
same,normalized growth,[27],1.08
same,normalized growth,[28],0.976
O=S(=O)(NCc1ccc(F)cc1F)c1cccc(C(F)(F)F)c1,normalized growth,[3],0.969
same,normalized growth,[4],0.98
same,normalized growth,[29],0.972
same,normalized growth,[1],0.985
same,normalized growth,"S. cerevisiae deletion strains, locus YDL134C, strain PPH21, hits give low values",0.894 (active)
same,normalized growth,[5],0.911
same,normalized growth,[6],0.988
same,normalized growth,[7],0.976
same,normalized growth,[8],0.98
same,normalized growth,[2],0.946
same,normalized growth,[9],0.978
same,normalized growth,[10],0.972
same,normalized growth,[11],0.984
same,normalized growth,[12],0.947
same,normalized growth,"S. cerevisiae deletion strains, locus YKL190W, strain CNB1, hits give low values",0.977
same,normalized growth,[13],0.884
same,normalized growth,[14],0.979
same,normalized growth,[15],0.954
same,normalized growth,[16],0.844
same,normalized growth,[17],0.962
same,normalized growth,[18],0.979
same,normalized growth,[19],0.979
same,normalized growth,[20],0.899
same,normalized growth,[21],1.01
same,normalized growth,[22],0.968
same,normalized growth,[23],0.973
same,normalized growth,[24],0.986
same,normalized growth,[25],0.873
same,normalized growth,[26],0.982
same,normalized growth,[27],0.913
same,normalized growth,[28],0.98
